Among the data in PubChem BioAssay (NCATS) are Potency, outcome and activation values, retold here.

Several values for one entry are separate records, joined by “and”; a condition that tells them apart may be missing. Equal entries are not always repeated. A number with no mark means an inactive call. Inconclusive results are not listed. Activity calls are given as the source filed them. Unless noted, calls come from the whole dose curve; as a rule, active = well fitted curve in the direction sought with a large enough effect; inconclusive = small, poorly fitted or top-dose-only effect, or another doubt; inactive = no such curve, though single readings can be large; an effect the other way counts as inactive or inconclusive.

The nature of assay [1]: Cell Viability - MRC5 (AID 434; calls by dose curve;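 note: potency is the fitted concentration of half-maximal effect; potency reflects cytotoxicity seen as loss of intracellular ATP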). The note with it: MRC5 lung fibroblast viability, qHTS. An outline of the steps:
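AC50 values come from Hill-equation fits of intracellular ATP loss, measured by CellTiter-Glo luminescence. Normal lung fibroblasts (MRC5) had 40 hr compound treatment at 37 C, normalized between DMSO and 100 uM tamoxifen.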
In general terms: qHTS replaces the single test concentration by a dilution series.

Assay [2] deals with Mitogen-activated protein kinase 10 (Mus musculus) (UniProt Q61831). The experiment in a line: JNK3 AlphaScreen Assay (AID 530; active = well fitted curve in either direction with a large enough effect, not every such curve was filed as active;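 note: kinase came from lysate of stimulated human HepG2 cells; signal reports phosphorylation of biotinylated GST-cJun 1-79 at Ser73 with 10 µM ATP; % is set by controls: 0 for no effect and ±100 for the full control effect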). The note with it: JNK3 lysate, c-Jun phosphorylation; series mostly up to 57.1 µM. An outline of the steps: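 Kinase buffer: 20 mM Tris-HCl pH 7.6, 10 mM MgCl2, 1 mM DTT, 0.1 mM Na3VO4, 0.01% Tween-20; ATP 10 uM. Substrate biotin-GST-cJun(1-79), enzyme from activated HepG2 lysates. Detection by Ser73 phospho-antibody AlphaScreen.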
(In general: Bead proximity is the source of the signal in Alpha formats.)

Assay [3] is described as follows: Cell Viability - Renal Proximal Tubule (AID 545). Note: nearly all actives have a fitted effect of over 40% in size. Conditions: renal proximal tubule cells viability; series mostly up to 91.7 µM. In outline: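 Rat renal proximal tubule primary cells, 1000/well, exposed to compounds for 40 hr at 37 °C in complete medium; cellular ATP read by CellTiter-Glo luminescence. AC50 from concentration-response fitted with standard Hill equation.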

A short description of assay [4]: Cellular Toxicity (caspase-3) HepG2 (AID 654).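 Note: cells exposed to compound for 16 hours before reading; 0% = DMSO alone and 100% = caspase signal from 100 µM tamoxifen.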 The note with it: HepG2 caspase-3 activation, luminescence, 0% = DMSO only, 100% = tamoxifen; series mostly up to 92.2 µM. In outline: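 Luminescent Caspase-Glo 3/7 readout after 16 hr compound exposure of human hepatocellular carcinoma HepG2 cells at 37 °C; qHTS concentration-response, normalized DMSO = 0%, 100 uM tamoxifen = 100%; AC50 by standard Hill equation.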

Assay [5] in a line: Cellular Toxicity (caspase-3) SHSY5Y (AID 657). Conditions: SH-SY5Y caspase-3 activation, DMSO zero, 10 µM staurosporine = 100%; series mostly up to 91.7 µM. In outline:
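SH-SY5Y human neuroblastoma cells, 1500/well, exposed to compound for 16 hours at 37 °C in complete medium. Caspase-3/7 activity read by Caspase-Glo luminescence after 1 hr at room temperature, normalized to DMSO and 10 uM staurosporine; AC50 from Hill fit.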

Assay [6] is described as follows: Cellular Toxicity (caspase-3) H-4-II-E (AID 663).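 Note: cells exposed to compound for 16 hr before readout.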 The note with it: H-4-II-E rat hepatoma; Potency: caspase-3 activation; series mostly up to 92.2 µM. In outline: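 Caspase 3/7 activation measured by luminescent aminoluciferin substrate cleavage after 16 hr compound treatment of H-4-II-E cells in complete medium. Increase normalized between DMSO (basal) and 100 uM tamoxifen (100%); Hill-equation AC50 from concentration-response.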

Assay [7] in a line: Cellular Toxicity (caspase-3) Renal Proximal Tubule (AID 667).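 Note: cells exposed to compound for 16 hours at 37 °C before detection.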 The note with it: renal proximal tubule cells; series mostly up to 91.7 µM. In outline:
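Freshly isolated primary rat kidney proximal tubule cells, 1000/well, treated 16 hr at 37 °C, then Caspase-Glo 3/7 luminescence after 1 hr. Normalized to DMSO and 10 uM staurosporine; AC50 from Hill fit.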

Assay [8] can be described thus: Cell Viability - LYMP2-001 (AID 921).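 Note: 0% = DMSO only and full inhibition = tetraoctylammonium bromide control wells; nearly all actives have a fitted effect of over 70% in size.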 Conditions: LYMP2-001 lymphoblastoid cell viability; series mostly up to 92.2 µM. An outline of the steps: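 Human lymphoblastoid LYMP2-001 cells, 2500 per well, in complete medium, treated 24 h at 37 C. Viability from cellular ATP by CellTiter-Glo luminescence; AC50 from Hill-equation fits of qHTS concentration-response.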
Assay [9] can be described thus: MultiTox-Fluor Cytotoxicity Assay - LYMP1-003 - Dead Cells (AID 961).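 Note: 0% = DMSO and 100% = tetraoctylammonium bromide; nearly all actives have a fitted effect of over 70% in size.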 The note with it: LYMP1-003 lymphoblastoid cells, dead-cell protease fluorescence; series mostly up to 92.2 µM. An outline of the steps: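 LYMP1-003 human lymphoblastoid cells (2500/well) exposed to compound 16 h at 37 C in complete medium; dead-cell protease read with bis-AAF-R110 fluorescence (Ex/Em 485/520) after 60 min at room temperature. Normalized to DMSO and 15 uM tetraoctylammonium bromide; AC50 from Hill fit.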

Assay [10] can be described thus: Cell Viability - LYMP1-003 - Assay at 24 hr (AID 963).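 Note: plate controls were DMSO only for no effect and tetraoctylammonium bromide positive control for full effect.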 The note with it: LYMP1-003 lymphoblastoid cell viability; series mostly up to 92.2 µM. An outline of the steps: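 CellTiter-Glo luminescence (intracellular ATP) read after 24 hr, 37 C compound exposure of 2500 LYMP1-003 human lymphoblastoid cells/well in complete medium; qHTS concentration series; AC50 via standard Hill equation.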

The nature of assay [11]: Cell Viability - LYMP1-003 - Assay at 40 hr (AID 964). Note: % is set by controls: 0 for no effect and ±100 for the full control effect; nearly all actives have a fitted effect of over 60% in size. Conditions: LYMP1-003 lymphoblastoid viability; series mostly up to 92.2 µM. An outline of the steps: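 LYMP1-003 lymphoblastoid cells, 2500/well; 5 hr preincubation, 40 hr compound exposure, 37 C; CellTiter-Glo 30 min RT; luminescence; Hill-fit AC50. Positive control tetraoctylammonium bromide.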
Assay [12] is described as follows: Cell Viability - LYMP2-009 (AID 968).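 Note: 0% = DMSO alone and the full-kill end = tetraoctylammonium bromide at 92 µM; nearly all actives have a fitted effect of over 55% in size.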 The note with it: LYMP2-009 lymphoblastoid cell viability; series mostly up to 92.2 µM.
A short description of assay [13]: Cell Viability - LYMP2-021 (AID 974).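 Note: compound exposure lasts 24 hours at 37 °C; % is set by controls: 0 for no effect and ±100 for the full control effect; nearly all actives have a fitted effect of over 55% in size.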 Conditions: LYMP2-021 lymphoblastoid cells viability; series mostly up to 92.2 µM. In outline:
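ATP luminescence (CellTiter-Glo, 30 min RT) after 24 h compound exposure at 37 C; 2500 human lymphoblastoid cells/well, 5 h settle beforehand. Cytotoxicity = concentration-dependent ATP drop, AC50 by Hill fit.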

A short description of assay [14]: Cell Viability - LYMP2-006 (AID 978).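 Note: cells exposed to compound for 24 hours; % is set by controls: 0 for no effect and ±100 for the full control effect; nearly all actives have a fitted effect of over 60% in size.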 Conditions: LYMP2-006 lymphoblastoid cell viability, qHTS; series mostly up to 92.2 µM. In outline:
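Human lymphoblastoid cells (LYMP2-006), 2500/well in complete medium, were treated with compound for 24 hr at 37 C. Cellular ATP was read by CellTiter-Glo luminescence after 30 min, and AC50 values came from Hill-equation fits of concentration-response data.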

Assay [15] can be described thus: Cell Viability - LYMP2-008 (AID 980). Note: % is set by controls: 0 for no effect and ±100 for the full control effect; nearly all actives have a fitted effect of over 60% in size. The note with it: LYMP2-008 lymphoblastoid cell viability, qHTS; series mostly up to 92.2 µM. In outline:
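Luminescent ATP read-out (CellTiter-Glo, 30 min RT) after 24 hr compound exposure at 37 C of human lymphoblastoid cells in complete medium. Decrease in ATP taken as cytotoxicity; AC50 derived by standard Hill fit of qHTS concentration-response data.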

A short description of assay [16]: Cell Viability - LYMP2-018 (AID 985).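 Note: plate controls were DMSO only for no effect and tetraoctylammonium bromide at 92 µM for full effect; nearly all actives have a fitted effect of over 50% in size.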 The note with it: LYMP2-018 lymphoblastoid cells, viability (qHTS); series mostly up to 92.2 µM. An outline of the steps: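 2500 cells/well; 5 hr 37 C; cmpd 24 hr 37 C, complete medium; CellTiter-Glo 30 min RT; luminescence. Tetraoctylammonium bromide positive control. AC50 via Hill fit.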
A short description of assay [17]: Cell Viability - LYMP1-002 - Assay at 24 hr (AID 993). Note: % is set by controls: 0 for no effect and ±100 for the full control effect. Conditions: LYMP1-002 lymphoblastoid cells viability; series mostly up to 92.2 µM. An outline of the steps:
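CellTiter-Glo luminescence (intracellular ATP) after 24 h compound exposure, 37 C, in LYMP1-002 human lymphoblastoid cells; decreased ATP taken as cytotoxicity. AC50 from standard Hill fit of concentration-response curves.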

Assay [18] can be described thus: qHTS assay for environmental chemicals that activate the Aryl hydrocarbon Receptor (AhR) signaling pathway (AID 651777). For activation: % of control where 0% means no effect. Note: nearly all actives have a fitted effect of over 15% in size. Note: potency is the fitted concentration of half-maximal effect. The note with it: 1A2-DRE human hepatoma cells, luciferase, 24 h; activation: hits give high values. An outline of the steps:
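Quantitative HTS in stably transfected human liver-derived cells whose luciferase gene sits downstream of the CYP1A2 promoter and dioxin response element. After 24 hr exposure at 37 C, One-Glo luminescence was measured.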

Assay [19] in a line: qHTS assay for small molecule activators of the human pregnane X receptor (PXR) signaling pathway (AID 720659; call rule not given here; note: 0% is about no effect). Conditions: DPX-2 HepG2 CYP3A4-luciferase, 24 h; series mostly up to 92.3 µM.
Assay [20] can be described thus: Cellular Toxicity (caspase-3) N2a (AID 665).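 Note: compound exposure lasted 16 h at 37 °C before readout.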 The note with it: N2a cells, luminescence, normalized: DMSO 0%, 10 µM staurosporine 100%; series mostly up to 92.2 µM. An outline of the steps:
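Luminescent Caspase-Glo 3/7 readout in N2a mouse neuroblastoma cells after 16 h compound exposure at 37 °C. Signal scaled to DMSO (basal) and 10 uM staurosporine (100%). Concentration-response fitted with Hill equation for AC50.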

Take `ClC(Br)Br`: the Potency in assay [1] is more than 92 µM. The Potency entry in assay [2], in [6], in assay [8], in assay [9], in assay [11] and in [12] was “inactive” throughout. Moreover, the Potency result in [13], in assay [14], in assay [15], in assay [16] and in assay [17] was “inactive” throughout. For the same molecule, the result in [3], in assay [4], in assay [5], in assay [7], in [10] and in assay [19] was inactive. Besides, the activation in [18] was 0.329%.
In the case of `c1ccc(N=NNc2ccccc2)cc1`, the Potency in [1] was more than 92 µM; in assay [18] it was 12.6 µM (active) and 1.41 µM (active). Moreover, the result in assay [3], in [5], in assay [20] and in assay [10] was inactive. Also, the Potency result in [6], in [9], in assay [11], in assay [12], in assay [13] and in [14] was “inactive” in each case. Also, the Potency result in [15], in [16] and in assay [17] was “inactive” in each case.
In the case of `COC(=O)c1ccccc1N`, the Potency in assay [1] was more than 92 µM. The Potency result in assay [2], in [6], in [8], in assay [9], in [11] and in assay [12] was “inactive” in each case. Besides, the Potency entry in assay [13], in [14], in assay [16] and in [17] was “inactive” each time. Further, the molecule was classed as inactive in assay [3], in [4], in assay [5], in assay [20], in assay [7] and in [10]. Also, the molecule was classed as inactive in [19]. Further, in [18], the activation is 1.96%.
As for `CC(C)Br`, in assay [1], the Potency was more than 92 µM. Also, the Potency result in assay [2], in assay [9], in [11], in assay [12], in [13] and in [14] was “inactive” in each case. Moreover, the Potency result in assay [15] and in assay [16] was “inactive” in each case. The molecule was classed as inactive in [4], in assay [5], in assay [20], in assay [7], in [10] and in assay [19]. Further, the activation in [18] was -0.85%.
In the case of `c1ccc(NNc2ccccc2)cc1`, the Potency in assay [1] was more than 92 µM. Besides, the Potency entry in assay [2], in [6], in assay [8], in assay [14], in assay [15] and in assay [16] was “inactive” each time. Also, the outcome in [4], in [5], in assay [20], in [7], in assay [10] and in assay [19] was inactive.
`O=c1ccc(=O)[nH][nH]1`: the Potency in assay [1] is more than 92 µM. The molecule was called inactive in assay [3], in assay [4], in [5], in [20], in assay [7] and in assay [19]. The Potency result in [6], in assay [8], in [9], in assay [11], in [12] and in assay [13] was “inactive” each time. The Potency result in [14], in assay [15], in assay [16] and in assay [17] was “inactive” in each case. The activation in [18] was 0.524% and -2.54%.
